Article PMC6664820, “Novel natural and synthetic inhibitors of solute carriers SGLT1 and SGLT2” (Pharmacology Research & Perspectives, 2019)
About 40 (2%) of roughly 1,900 compounds showed an effect of 50% or more. The sample as a whole holds a higher share of strong results than the screen did.

target: human SGLT1 (hSGLT1) (human, UniProt P13866); assay: primary screen, percent of control activity; higher = less effect of the substance; set-up: single well; details: 50 µM
Method: Two days before the assay, CHO‐wild type and CHO‐hSGLT1 cells were seeded in maintenance medium at 25 000 cells/well in clear‐bottom black 96‐well cell culture plates. Before the assay, cells were washed 3 times with 150 μL/well D‐glucose free DMEM with 0.3% (w/v) BSA. Library compounds at 50 μmol/L (singlicate) prepared in D‐glucose free DMEM with 160 μmol/L 1‐NBD‐glucose and 0.3% (w/v) BSA and negative controls (triplicate) were added at 100 μL/well and placed in a humidified incubator at 37°C with 5% CO2 for 90 minutes. Next, cells were washed 3 times with DMEM with 0.3% (w/v) BSA (150 μL/well). Care was taken to remove all medium after the last wash. Finally, 1‐NBD‐glucose was extracted from the cells by adding 10 μL/well isopropanol and orbital shaking for 5 minutes at 600 rpm, followed by incubation in the dark for 30 minutes. Fluorescence was measured on a Tecan Infinite M200 Microplate Reader (Tecan, Männedorf, Switzerland) with excitation at 445 nm and emission at 525 nm. The amount of 1‐NBD‐glucose taken up by the CHO‐wild type or CHO‐hSGLT1 cells in the presence or absence of test compounds was interpolated from 1‐NBD‐glucose calibration standards. The background uptake by CHO‐wild type was subtracted from the uptake by CHO‐hSGLT1. Background corrected uptake with test compound was expressed as a percentage of corrected uptake without test compound.

human SGLT1 (hSGLT1), sequence (P13866 whole entry, looked up): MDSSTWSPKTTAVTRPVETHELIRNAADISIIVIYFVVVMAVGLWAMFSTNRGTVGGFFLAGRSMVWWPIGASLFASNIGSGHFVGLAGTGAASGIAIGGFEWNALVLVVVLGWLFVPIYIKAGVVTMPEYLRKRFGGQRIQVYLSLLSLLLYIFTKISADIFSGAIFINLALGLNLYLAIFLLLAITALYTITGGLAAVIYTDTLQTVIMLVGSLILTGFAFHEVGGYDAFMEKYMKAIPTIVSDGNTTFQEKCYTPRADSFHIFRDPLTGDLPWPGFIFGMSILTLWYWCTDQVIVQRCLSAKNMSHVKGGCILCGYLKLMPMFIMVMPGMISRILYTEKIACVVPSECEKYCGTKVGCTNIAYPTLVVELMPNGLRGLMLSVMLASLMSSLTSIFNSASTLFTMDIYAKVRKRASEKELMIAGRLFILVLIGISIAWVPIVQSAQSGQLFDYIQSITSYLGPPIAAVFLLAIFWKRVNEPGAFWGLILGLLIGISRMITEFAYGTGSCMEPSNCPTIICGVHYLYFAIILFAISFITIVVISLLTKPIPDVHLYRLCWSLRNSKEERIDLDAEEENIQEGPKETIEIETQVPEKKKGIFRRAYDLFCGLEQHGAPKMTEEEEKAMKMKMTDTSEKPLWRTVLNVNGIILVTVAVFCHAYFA

Row | SMILES | NORMALIZED SGLT1 ACTIVITY (%)
1 | Nc1ccn(C2O[C@H](CO)[C@@H](O)[C@H]2O)c(=O)n1 (some centres unmarked) | 107
2 | C[C@]12CCC(=O)C=C1CCC1C2CC[C@@]2(C)C1CC[C@@H]2O (some centres unmarked) | 98
3 | COc1ccc(C(=O)c2ccccc2O)c(O)c1 | 111
4 | CCCCCNC(=N)N/N=C/c1c[nH]c2ccc(OC)cc12.O=C(O)/C=C\C(=O)O | 141
5 | CC(C)=CCOc1c2occc2cc2ccc(=O)oc12 | 161
6 | CCCCC(CC)CNC(=N)NC(=N)NCCCCCCNC(=N)NC(=N)NCC(CC)CCCC.Cl.Cl (centres unmarked) | 36
7 | C=C1C(C2(C)C=CC(=O)C(C)(C)C2CC(=O)OC)CC[C@@]2(C)[C@H](c3ccoc3)OC(=O)C3OC132 (some centres unmarked) | 86
8 | O=C1CN(/N=C/c2ccc(-c3ccc([N+](=O)[O-])cc3)o2)C(=O)[N-]1.[Na+] | 103
9 | COc1ccc2ccc(=O)oc2c1 | 130
10 | CS(=O)(=O)O.OC(CCN1CCCCC1)(c1ccccc1)c1ccccc1 | 101
11 | Cl.Cl.NNCc1cccc(O)c1 | 149
12 | CC1=C(/C=C/C(C)=C/C=C/C(C)=C/C=C/C=C(C)/C=C/C=C(C)/C=C/C(=O)[C@]2(C)C[C@@H](O)CC2(C)C)C(C)(C)C[C@H](O)C1 | 103
13 | COc1ccc(/C=C/c2cc(O)cc(O)c2)cc1 | 198
14 | CC(=O)O[C@@H]1CC2C(C)(C)CCC(=O)[C@]2(C)C2CC[C@@]3(C)[C@H](c4ccoc4)OC(=O)C4OC43[C@@]21C (some centres unmarked) | 126
15 | CN(C)CC/C=C1\c2ccccc2Sc2ccc(Cl)cc21.Cl | 87
16 | O=C(O)Cc1nn(Cc2ccc(Br)cc2F)c(=O)c2ccccc12 | 180
17 | CCOP(=S)(OCC)SCn1c(=O)oc2cc(Cl)ccc21 | 57
18 | CC1(C)CC[C@@]2(C(=O)O)C(C1)C1=CCC3[C@@]4(C)CC[C@H](O)C(C)(C)C4CC[C@@]3(C)[C@]1(C)C[C@@H]2O (some centres unmarked) | -6
19 | COc1cc2c(cc1OC)C1C(=O)c3c(O)cc4c(c3OC1CO2)C=CC(C)(C)O4 (centres unmarked) | 283
20 | COc1c2ccoc2cc2oc(C)cc(=O)c12 | 165
21 | COc1cc(-c2coc3cc(O[C@@H]4O[C@H](CO)[C@@H](O)[C@H](O)[C@H]4O)c(OC)c(O)c3c2=O)cc(O)c1OC | 111
22 | CC(=O)Oc1cc2c(c(C)c1OC(C)=O)CC1OC13[C@@]2(C)CC[C@@]1(C)C2C[C@](C)(C(=O)O)CC[C@]2(C)CC[C@]31C (some centres unmarked) | 204
23 | CC1(C)CC[C@]2(C(=O)O)CC[C@]3(C)C(=CCC4[C@@]5(C)CC[C@@H](O)C(C)(C)C5CC[C@]43C)C2C1 (some centres unmarked) | 133

Row | SMILES | NORMALIZED SGLT1 ACTIVITY (%)
24 | CC(C)NC(=N)NC(=N)Nc1ccc(Cl)cc1.Cl | 130
25 | O=C(O)c1cc(O)ccc1O | 145
26 | CC(CCc1ccccc1)NCC(O)c1ccc(O)c(C(N)=O)c1.Cl (centres unmarked) | 76
27 | N[C@H](C(=O)O)[C@@H]1CC(Cl)=NO1 | 89
28 | CN(C)CCC=C1c2ccccc2C=Cc2ccccc21.Cl | 50
29 | CCOP(=S)(OCC)SCSCC | 47
30 | Cn1nnnc1SCC1=C(C(=O)[O-])N2C(=O)C(NC(=O)C(O)c3ccccc3)C2SC1.[Na+] (centres unmarked) | 150
31 | CC[C@H](C)[C@H](N)C(=O)N1CCC[C@H]1C(=O)N[C@H](C(=O)O)[C@@H](C)CC | 98
32 | CN(C)C(=O)Oc1ccc[n+](C)c1.[Br-] | 105
33 | CCOc1nc2cccc(C(=O)OC(C)OC(=O)OC3CCCCC3)c2n1Cc1ccc(-c2ccccc2-c2nnn[nH]2)cc1 (centres unmarked) | 36
34 | C[C@H]1[C@H](C)CC[C@]2(C(=O)O)CC[C@]3(C)C(=CC[C@@H]4[C@@]5(C)CC[C@H](O)C(C)(C)[C@@H]5CC[C@]43C)[C@H]12 | 84
35 | CC1=CC(=O)C2=C(C)CC[C@@H]3[C@H](OC(=O)[C@H]3C)[C@@H]12 | 109
36 | O=C(/C=C/C=C/c1ccc2c(c1)OCO2)N1CCCCC1 | 87
37 | N.N.[Cl][Pt][Cl] | 90
38 | CCCCc1nc(Cl)c(CO)n1Cc1ccc(-c2ccccc2-c2nnn[nH]2)cc1 | 249
39 | CC(CN1c2ccccc2Sc2ccccc21)N(C)C.Cl (centres unmarked) | 87
40 | O=P(O)(O)O.c1ccc(CN(CC2=NCCN2)c2ccccc2)cc1 | 87
41 | CCS(=O)(=O)CCn1c([N+](=O)[O-])cnc1C | 123
42 | CC(=O)O[C@@H]1CC(=O)[C@@]2(C)C(CC(=O)[C@]3(C)C2CC[C@@]2(C)[C@H](c4ccoc4)OC(=O)C4OC423)C1(C)C (some centres unmarked) | 92
43 | CSc1ccc2c(c1)C(N1CCN(C)CC1)Cc1ccccc1S2.O=C(O)/C=C\C(=O)O (centres unmarked) | 115
44 | COc1cc(OC)c(OC)cc1C=O | 189
45 | CCOP(=S)(OCC)SCCSCC | 77
46 | CC1(C)C2CC(=O)O[C@@]3(C)C4=CC(=O)O[C@@H](c5ccoc5)[C@]4(C)CCC3[C@@]2(C)C=C[C@H]1O (some centres unmarked) | 132

Row | SMILES | NORMALIZED SGLT1 ACTIVITY (%)
47 | Cc1ccc(N(CC2=NCCN2)c2cccc(O)c2)cc1.Cl | 62
48 | CC[C@@H](CO)NCCN[C@@H](CC)CO.Cl.Cl | 90
49 | CCCCCCCCCCCCCCCC[N+](C)(C)C.[Br-] | 19
50 | CN(C)CCCN1c2ccccc2Sc2ccccc21.Cl | 38
51 | CN(Cc1cc(Br)cc(Br)c1N)C1CCCCC1.Cl | 44
52 | COC(=O)[C@H]1[C@H]2C[C@H]3c4[nH]c5cc(OC)ccc5c4CCN3C[C@H]2C[C@@H](OC(=O)c2cc(OC)c(OC)c(OC)c2)[C@@H]1OC | 345
53 | C[C@H]1OC(n2cc(F)c(=O)[nH]c2=O)C(O)[C@@H]1O (some centres unmarked) | 112
54 | C/C=C(\C)C(=O)O[C@@H]1c2c(ccc3ccc(=O)oc23)OC(C)(C)[C@@H]1OC(C)=O | 5
55 | O=c1c(O)cccc2cc(O)c(O)c(O)c12 | 137
56 | COc1ccc(C(=O)c2ccccc2)c(O)c1 | 26
57 | NC(Cc1c[nH]cn1)C(=O)Nc1ccc2ccccc2c1 (centres unmarked) | 153
58 | O=C(CCCN1CCN(c2ccccn2)CC1)c1ccc(F)cc1 | 111
59 | Cc1c(O)c(C(=O)CC(C)C)c2oc3c(C(=O)CC(C)C)c(O)c(C)c(O)c3c2c1O | 107
60 | CC(COc1ccccc1)N(CCCl)Cc1ccccc1.Cl (centres unmarked) | 35
61 | COc1ccc2cc([C@H](C)CO)ccc2c1 | 111
62 | CCCCC1=NC2(CCCC2)C(=O)N1Cc1ccc(-c2ccccc2-c2nnn[nH]2)cc1 | 117
63 | Nc1ccc(S(=O)(=O)NC(=O)c2ccccc2)cc1 | 100
64 | N#Cc1ccc2c(c1)N(CCCN1CCC(O)CC1)c1ccccc1S2 | 75
65 | CCCc1ncc(C[n+]2ccccc2C)c(N)n1.Cl.[Cl-] | 87
66 | CNC(C)[C@H](O)c1ccccc1.Cl (some centres unmarked) | 106
67 | Oc1c(Cl)c(Cl)c(Cl)c(Cl)c1Cl | 622
68 | COC(=O)C1[C@H]2C[C@H]3c4[nH]c5ccccc5c4CCN3C[C@@H]2CC[C@@H]1O.Cl (some centres unmarked) | 120
69 | CC(=O)Nc1ccccc1 | 112

Row | SMILES | NORMALIZED SGLT1 ACTIVITY (%)
70 | CC(CCC(=O)O)[C@H]1CCC2C3C(C[C@H](O)[C@@]21C)[C@@]1(C)CC[C@@H](O)C[C@H]1C[C@H]3O (some centres unmarked) | 89
71 | COC(=O)CC1C(C)(C)C(OC(C)=O)[C@@H]2[C@@H](OC(C)=O)[C@]34O[C@@]2(O)[C@]1(C)C3CC[C@]1(C)C4=CC(=O)O[C@H]1c1ccoc1 (some centres unmarked) | 94
72 | COC(=O)c1c(OC)cc2c(c1C)Oc1c(Cl)c(O)c(Cl)c(C)c1C(=O)O2 | 520
73 | CO/N=C1\CN(c2nc3c(cc2F)c(=O)c(C(=O)O)cn3C2CC2)CC1CN.CS(=O)(=O)O (centres unmarked) | 157
74 | COc1cccc(OC)c1OCCNCC1COc2ccccc2O1.Cl (centres unmarked) | 72
75 | OCCN1CCN(CCCN2c3ccccc3Sc3ccc(Cl)cc32)CC1 | 17
76 | CN[C@@H]1[C@@H](O)C(OC2[C@@H](N)C[C@@H](N)[C@H](O[C@H]3O[C@H](C(C)O)[C@@H](O)[C@H](O)[C@H]3N)[C@H]2O)OC[C@]1(C)O.O=S(=O)(O)O.O=S(=O)(O)O (some centres unmarked) | 82
77 | COc1ccc(CCC(=O)c2c(O)cc(O[C@@H]3O[C@H](CO)C(O)[C@H](O)C3O[C@@H]3O[C@@H](C)[C@H](O)[C@@H](O)[C@H]3O)cc2O)cc1O (some centres unmarked) | 143
78 | Cc1cc(O)c2c(c1O)C(=O)c1c(O)cc(C)c(O)c1C2=O | 127
79 | OC[C@H]1O[C@@H](n2cnc3c(NCc4ccco4)ncnc32)[C@H](O)[C@@H]1O | 142
80 | CNC[C@@H](O)c1ccc(O)c(O)c1.O=C(O)C(O)C(O)C(=O)O | 105
81 | CCCCCCc1ccc(O)cc1O.Nc1c2ccccc2nc2ccccc12 | 383
82 | N#Cc1c(Cl)c(Cl)c(Cl)c(C#N)c1Cl | 76
83 | COc1ccc(-c2cc(=O)c3c(O)cc(O[C@H]4O[C@H](CO[C@@H]5O[C@@H](C)[C@H](O)[C@@H](O)[C@H]5O)[C@@H](O)[C@H](O)[C@H]4O)cc3o2)cc1 | 121
84 | COc1cc(S(C)=O)ccc1-c1nc2cccnc2[nH]1 (centres unmarked) | 237
85 | CCN(CC)C(C)CN1c2ccccc2Sc2ccccc21.Cl (centres unmarked) | 46
86 | O=C(O[C@@H]1Cc2c(O)cc(O)cc2O[C@@H]1c1cc(O)c(O)c(O)c1-c1c([C@H]2Oc3cc(O)cc(O)c3C[C@H]2OC(=O)c2cc(O)c(O)c(O)c2)cc(O)c(O)c1O)c1cc(O)c(O)c(O)c1 | 99
87 | COc1ccc2c(c1)OC/C(=C\c1ccc(OC)c(O)c1)C2=O | 140
88 | Oc1ccc(Cl)cc1Cc1cc(Cl)ccc1O | 590
89 | CCC(C)(C)C(=O)O[C@H]1C[C@@H](C)C=C2C=C[C@H](C)[C@H](CC[C@@H]3C[C@@H](O)CC(=O)O3)[C@H]21 | 96
